From PubChem BioAssay (NCI)
Compounds without any hit were thinned out: in the full panel of roughly 83,000, 20% have a hit.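 Each cell line was grown in a 96-well plate and treated with one concentration of compound for 48 hours. Values below 10 were considered active.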 A number with no mark means an inactive call. Activity calls are given as the source filed them.

Experiments:
Test in all cases: NCI-60 one-dose screen, 48 h (100 = growth as untreated, 0 = no growth, -100 = all killed)
Conditions in all cases: 10 µM unless noted
HCT-15 colon = tested on: HCT-15 colon
HT29 colon = tested on: HT29 colon
SNB-75 CNS = tested on: SNB-75 CNS
SNB-19 CNS = tested on: SNB-19 CNS
U251 CNS = tested on: U251 CNS
PC-3 prostate = tested on: PC-3 prostate
SK-MEL-5 melanoma = tested on: SK-MEL-5 melanoma
UACC-62 melanoma = tested on: UACC-62 melanoma
LOX IMVI melanoma = tested on: LOX IMVI melanoma
SK-MEL-28 melanoma = tested on: SK-MEL-28 melanoma
EKVX NSCLC = tested on: EKVX NSCLC
SN12C renal = tested on: SN12C renal
UO-31 renal = tested on: UO-31 renal
TK-10 renal = tested on: TK-10 renal
ACHN renal = tested on: ACHN renal
CAKI-1 renal = tested on: CAKI-1 renal
A498 renal = tested on: A498 renal
CCRF-CEM leukemia = tested on: CCRF-CEM leukemia
MOLT-4 leukemia = tested on: MOLT-4 leukemia

SMILES | growth (HCT-15 colon) | growth (HT29 colon) | growth (SNB-75 CNS) | growth (SNB-19 CNS) | growth (U251 CNS) | growth (PC-3 prostate) | growth (SK-MEL-5 melanoma) | growth (UACC-62 melanoma) | growth (LOX IMVI melanoma) | growth (SK-MEL-28 melanoma) | growth (EKVX NSCLC) | growth (SN12C renal) | growth (UO-31 renal) | growth (TK-10 renal) | growth (ACHN renal) | growth (CAKI-1 renal) | growth (A498 renal) | growth (CCRF-CEM leukemia) | growth (MOLT-4 leukemia)
CN1C(=O)/C(=C\C(=O)c2cc3ccccc3oc2=O)c2ccccc21 | 39.7% | 93.4% | 96.8% | 78.9% | 42.6% | 84.5% | 92.1% | 42.6% | 58.9% | 60.8% | 63.6% | 66.3% | 53.6% | 98% | 25.3% | 65.2% | 160% | 43.4% | 50.4%
COc1ccc(C2=NN(C(=O)[C@H]3[C@@H](c4ccco4)c4sc(=O)[nH]c4S[C@@H]3C)C(c3ccc4ccccc4c3)C2)cc1 (some centres undefined) | 12% | 15.3% | 50.8% | 39.8% | 19.5% | 28.6% | 36.5% | 29% | 31.3% | 32% | 23.2% | 39% | 19.5% | 50.4% | 16% | 20.7% | 102% | 6.09% (active) | 12%
CN1CCN(C(=O)CCN(C(=O)Oc2cc3c(c4ccccc24)[C@H](CCl)CN3C(=O)c2cc3cc(OCCCN4CCC4)ccc3[nH]2)[C@H]2CCSSC2)CC1 | -37% (active) | -69.8% (active) | -58.5% (active) | -50.7% (active) | -65.9% (active) | -65% (active) | -93.7% (active) | -81.9% (active) | -71.8% (active) | -89.2% (active) | -89.3% (active) | 0.64% (active) | -37.7% (active) | -25.7% (active) | -30.5% (active) | -58.3% (active) | -40.9% (active) | -35.6% (active) | -35.3% (active)
COc1cc(-c2ccc3ncnc(N4CCc5ccc(Cl)cc54)c3c2)cnc1Cl | 24% | 15.1% | -2.67% (active) | 35% | 45.6% | 14.5% | -1.72% (active) | 10% | 11.7% | 23.8% | 2.35% (active) | – | 5.14% (active) | 29.5% | 14.1% | 12.9% | -4.48% (active) | 12.2% | 6.74% (active)
CCCCNc1ccc2c3c(cccc13)C(=O)N(NCC(O)COc1ccc3c(C)cc(=O)oc3c1)C2=O (centres undefined) | 77.3% | 100% | 94.1% | 83.9% | 96.5% | 84% | 77.9% | 69.2% | 81.3% | 103% | 77.4% | 94.5% | 43.5% | 153% | 86.2% | 85.6% | 89.2% | 84.2% | 77.7%
CN1C(=O)C2(C(C#N)=C(c3ccc(Cl)cc3)Nc3c2c(-c2ccccc2)nn3-c2ccccc2)c2ccccc21 (centres undefined) | 87.6% | 85.2% | 69.4% | 87% | 102% | 85.8% | 88.1% | 69.5% | 55.3% | 94.2% | 80.7% | 86.3% | 71.7% | 103% | 89.5% | 71% | 144% | 75.6% | 64.4%
CN(C)CCCc1ccc(Nc2cnn(C)c(=O)c2Cl)cc1 | 96.6% | 105% | 74.2% | 103% | 105% | 91% | 93.2% | 98.9% | 101% | 111% | 98.1% | 100% | 88.1% | 109% | 113% | 83.5% | 94.7% | 102% | 115%
COc1ccc(-c2nc3ccc(-c4nnc(SCc5ccccc5)o4)cc3[nH]2)cc1OC | 35.6% | 52.9% | -54.2% (active) | 28.1% | 0.298% (active) | 50.9% | 39.7% | 0.287% (active) | 7.48% (active) | 30.6% | 58.1% | – | -8.65% (active) | – | -45.4% (active) | 16.2% | 117% | 76.4% | 78.8%
